Experimental data as given in the supplement of paper PMC10849652.
The full data set covers some 8,800 targets. This sample favours those with a hit. About 0.5% of all pairs of compound and target were hits. Unmarked numbers belong to inactive results.

What follows are targets tested with Cc1cn(-c2cc(NC(=O)c3ccc(C)c(Nc4nccc(-c5cccnc5)n4)c3)cc(C(F)(F)F)c2)cn1 [nilotinib] (assay: log2 fold change, soluble protein after heating vs DMSO (PISA); higher = thermal stabilisation; K562 lysate, 10 uM; active = over 0.2 and 3.5 SD of the protein, either way, in both replicates (recomputed)).
How it was run: (§1)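 Pellets of K562 cells were dounce-homogenised in PBS pH 7.4 with 1 mM MgCl2, and the crude extract was held at 1 mg/mL protein for a 30 min treatment with 10 μM compound. Aliquots were heated for 3 min over 48°C-58°C and pooled before NP-40 was added to 0.5% at 4°C. The supernatant from 21,000xg for 90 min was quantified by TMTpro 16plex LC-MS/MS with channel sums equalised. Values are reported from duplicates as log-two fold change in thermal stability relative to solvent controls.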

Sequence of UniProt P78536 (P78536 whole entry, looked up): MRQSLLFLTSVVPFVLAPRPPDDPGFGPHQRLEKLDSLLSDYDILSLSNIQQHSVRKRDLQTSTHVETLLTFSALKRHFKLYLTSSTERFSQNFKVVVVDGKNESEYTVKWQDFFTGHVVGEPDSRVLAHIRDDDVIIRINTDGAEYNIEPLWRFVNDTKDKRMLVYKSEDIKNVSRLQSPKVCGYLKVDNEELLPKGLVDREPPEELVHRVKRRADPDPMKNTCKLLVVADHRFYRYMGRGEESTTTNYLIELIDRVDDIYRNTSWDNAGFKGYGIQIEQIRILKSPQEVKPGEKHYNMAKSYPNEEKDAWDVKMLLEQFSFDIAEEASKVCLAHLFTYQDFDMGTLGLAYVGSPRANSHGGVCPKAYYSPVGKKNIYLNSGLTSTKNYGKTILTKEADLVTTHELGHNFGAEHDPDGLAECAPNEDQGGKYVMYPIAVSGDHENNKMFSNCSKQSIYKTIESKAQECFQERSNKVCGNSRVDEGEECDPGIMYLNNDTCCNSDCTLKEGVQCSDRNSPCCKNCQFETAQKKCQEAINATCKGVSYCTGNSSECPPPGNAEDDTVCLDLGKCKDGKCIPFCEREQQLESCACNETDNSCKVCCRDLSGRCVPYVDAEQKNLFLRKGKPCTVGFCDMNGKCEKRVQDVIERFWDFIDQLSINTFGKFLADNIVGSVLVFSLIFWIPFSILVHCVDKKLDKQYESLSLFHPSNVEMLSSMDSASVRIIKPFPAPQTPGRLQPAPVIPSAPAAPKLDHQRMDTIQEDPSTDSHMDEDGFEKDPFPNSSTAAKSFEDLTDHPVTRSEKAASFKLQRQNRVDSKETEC
Sequence of UniProt Q13686 (Q13686 whole entry, looked up): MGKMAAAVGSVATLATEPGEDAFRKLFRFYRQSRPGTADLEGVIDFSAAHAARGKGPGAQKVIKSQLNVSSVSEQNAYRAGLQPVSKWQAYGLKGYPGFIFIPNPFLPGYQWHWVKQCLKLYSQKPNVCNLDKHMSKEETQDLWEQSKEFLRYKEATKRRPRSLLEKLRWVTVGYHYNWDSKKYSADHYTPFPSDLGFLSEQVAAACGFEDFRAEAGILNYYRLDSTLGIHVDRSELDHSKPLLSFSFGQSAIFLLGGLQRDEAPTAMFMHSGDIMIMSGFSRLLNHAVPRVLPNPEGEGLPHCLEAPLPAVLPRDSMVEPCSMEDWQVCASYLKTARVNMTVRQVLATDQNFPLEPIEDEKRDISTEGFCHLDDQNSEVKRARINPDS
Sequence of UniProt Q9BXX2 (Q9BXX2 whole entry, looked up): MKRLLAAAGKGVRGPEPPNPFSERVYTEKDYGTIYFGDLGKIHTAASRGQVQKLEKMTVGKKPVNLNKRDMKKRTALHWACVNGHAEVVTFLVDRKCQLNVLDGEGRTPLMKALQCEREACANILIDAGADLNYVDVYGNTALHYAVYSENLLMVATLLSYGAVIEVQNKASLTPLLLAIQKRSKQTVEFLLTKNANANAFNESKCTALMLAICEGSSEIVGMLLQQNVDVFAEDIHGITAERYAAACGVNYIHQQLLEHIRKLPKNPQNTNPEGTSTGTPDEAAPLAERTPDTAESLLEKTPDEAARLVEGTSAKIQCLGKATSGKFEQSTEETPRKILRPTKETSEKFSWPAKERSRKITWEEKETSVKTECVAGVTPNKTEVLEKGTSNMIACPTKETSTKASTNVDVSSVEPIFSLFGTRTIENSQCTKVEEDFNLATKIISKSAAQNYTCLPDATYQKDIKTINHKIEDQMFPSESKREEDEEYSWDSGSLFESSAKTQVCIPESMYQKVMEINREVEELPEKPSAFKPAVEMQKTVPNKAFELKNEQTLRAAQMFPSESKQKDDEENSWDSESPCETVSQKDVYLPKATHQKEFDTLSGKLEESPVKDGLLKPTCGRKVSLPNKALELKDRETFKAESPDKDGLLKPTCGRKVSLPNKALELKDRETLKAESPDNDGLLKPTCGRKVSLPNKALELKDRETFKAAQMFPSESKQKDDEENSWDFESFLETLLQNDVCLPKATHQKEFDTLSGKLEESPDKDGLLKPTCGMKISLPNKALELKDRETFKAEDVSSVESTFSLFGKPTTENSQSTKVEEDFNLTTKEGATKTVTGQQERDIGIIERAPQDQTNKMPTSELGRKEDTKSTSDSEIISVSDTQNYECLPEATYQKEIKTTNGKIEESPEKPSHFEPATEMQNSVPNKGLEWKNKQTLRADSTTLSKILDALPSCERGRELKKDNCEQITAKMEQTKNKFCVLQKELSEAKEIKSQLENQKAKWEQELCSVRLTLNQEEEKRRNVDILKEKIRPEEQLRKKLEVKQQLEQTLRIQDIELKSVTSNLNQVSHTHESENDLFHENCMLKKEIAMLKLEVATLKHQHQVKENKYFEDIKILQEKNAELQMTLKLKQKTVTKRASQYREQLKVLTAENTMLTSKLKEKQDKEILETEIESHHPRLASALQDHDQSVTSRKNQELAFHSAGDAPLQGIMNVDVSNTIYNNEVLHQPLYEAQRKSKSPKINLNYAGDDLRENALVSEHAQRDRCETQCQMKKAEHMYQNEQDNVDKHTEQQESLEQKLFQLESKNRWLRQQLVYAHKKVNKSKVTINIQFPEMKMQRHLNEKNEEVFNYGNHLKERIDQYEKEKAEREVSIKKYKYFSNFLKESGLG
Sequence of UniProt P08758 (P08758 whole entry, looked up): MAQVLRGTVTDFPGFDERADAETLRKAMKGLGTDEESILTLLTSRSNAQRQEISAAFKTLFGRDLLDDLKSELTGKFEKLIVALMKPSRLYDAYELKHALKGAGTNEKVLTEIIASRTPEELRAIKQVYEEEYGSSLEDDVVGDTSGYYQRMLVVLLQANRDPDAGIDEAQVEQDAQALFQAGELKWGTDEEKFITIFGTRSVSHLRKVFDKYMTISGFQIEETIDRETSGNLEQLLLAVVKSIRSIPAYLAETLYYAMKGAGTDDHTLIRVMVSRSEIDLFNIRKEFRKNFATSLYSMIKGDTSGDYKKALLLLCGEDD
Sequence of UniProt Q6AI12 (Q6AI12 whole entry, looked up): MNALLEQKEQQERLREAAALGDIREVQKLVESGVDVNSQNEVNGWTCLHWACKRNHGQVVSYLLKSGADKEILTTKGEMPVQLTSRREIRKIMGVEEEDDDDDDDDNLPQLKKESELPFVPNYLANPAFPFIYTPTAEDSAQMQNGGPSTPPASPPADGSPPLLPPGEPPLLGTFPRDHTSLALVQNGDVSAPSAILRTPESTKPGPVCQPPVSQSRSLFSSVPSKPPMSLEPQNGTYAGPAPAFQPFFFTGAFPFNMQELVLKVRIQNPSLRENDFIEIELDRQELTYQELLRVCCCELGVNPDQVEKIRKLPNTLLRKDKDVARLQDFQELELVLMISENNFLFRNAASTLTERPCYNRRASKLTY
Sequence of UniProt Q04771 (Q04771 whole entry, looked up): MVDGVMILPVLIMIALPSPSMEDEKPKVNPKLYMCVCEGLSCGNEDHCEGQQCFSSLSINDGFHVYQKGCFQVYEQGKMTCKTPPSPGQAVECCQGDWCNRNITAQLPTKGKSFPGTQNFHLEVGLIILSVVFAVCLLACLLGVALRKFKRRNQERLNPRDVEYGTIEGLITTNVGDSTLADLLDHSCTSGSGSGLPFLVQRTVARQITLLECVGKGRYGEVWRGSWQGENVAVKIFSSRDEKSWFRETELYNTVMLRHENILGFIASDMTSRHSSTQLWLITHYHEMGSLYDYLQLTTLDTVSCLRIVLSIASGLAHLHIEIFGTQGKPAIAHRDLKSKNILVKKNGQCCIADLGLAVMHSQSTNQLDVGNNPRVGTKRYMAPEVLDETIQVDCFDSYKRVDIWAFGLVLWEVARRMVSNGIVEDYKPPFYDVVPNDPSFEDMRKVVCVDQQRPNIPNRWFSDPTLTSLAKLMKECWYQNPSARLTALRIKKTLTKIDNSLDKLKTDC
Sequence of UniProt P27216 (P27216 whole entry, looked up): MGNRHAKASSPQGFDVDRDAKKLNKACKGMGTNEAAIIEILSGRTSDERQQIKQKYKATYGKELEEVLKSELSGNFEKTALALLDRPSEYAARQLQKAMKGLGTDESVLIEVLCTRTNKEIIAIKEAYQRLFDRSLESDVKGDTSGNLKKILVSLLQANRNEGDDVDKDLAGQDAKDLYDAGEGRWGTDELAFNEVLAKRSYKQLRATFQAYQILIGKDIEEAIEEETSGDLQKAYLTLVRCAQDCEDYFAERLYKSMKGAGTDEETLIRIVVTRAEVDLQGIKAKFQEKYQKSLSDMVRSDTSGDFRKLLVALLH
Sequence of UniProt Q9BT30 (Q9BT30 whole entry, looked up): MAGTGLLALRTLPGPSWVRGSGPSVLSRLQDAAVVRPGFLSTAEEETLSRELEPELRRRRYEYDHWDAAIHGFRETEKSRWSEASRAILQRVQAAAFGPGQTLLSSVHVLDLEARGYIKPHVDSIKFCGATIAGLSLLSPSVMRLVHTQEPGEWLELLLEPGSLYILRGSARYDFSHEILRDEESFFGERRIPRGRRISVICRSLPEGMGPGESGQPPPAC
Sequence of UniProt Q9P1F3 (Q9P1F3 whole entry, looked up): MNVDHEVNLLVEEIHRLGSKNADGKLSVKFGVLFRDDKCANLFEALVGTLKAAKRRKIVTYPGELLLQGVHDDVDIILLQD
Sequence of UniProt Q6P1M9 (Q6P1M9 whole entry, looked up): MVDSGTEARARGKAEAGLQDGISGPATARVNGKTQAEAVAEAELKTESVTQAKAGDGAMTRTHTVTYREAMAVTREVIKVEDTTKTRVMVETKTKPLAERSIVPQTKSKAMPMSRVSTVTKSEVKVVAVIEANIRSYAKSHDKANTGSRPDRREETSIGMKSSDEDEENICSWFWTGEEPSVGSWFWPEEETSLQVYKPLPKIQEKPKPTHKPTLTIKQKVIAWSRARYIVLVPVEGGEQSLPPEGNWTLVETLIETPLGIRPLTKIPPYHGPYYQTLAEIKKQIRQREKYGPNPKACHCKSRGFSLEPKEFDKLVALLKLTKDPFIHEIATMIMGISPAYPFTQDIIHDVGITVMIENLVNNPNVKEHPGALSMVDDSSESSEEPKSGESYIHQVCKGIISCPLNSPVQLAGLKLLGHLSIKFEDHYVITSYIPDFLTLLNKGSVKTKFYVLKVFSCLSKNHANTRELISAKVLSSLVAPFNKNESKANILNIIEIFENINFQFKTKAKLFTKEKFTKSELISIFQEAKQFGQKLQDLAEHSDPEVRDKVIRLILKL

**Q.** With ACIN1 (UniProt E7EQT4) as the target, how does the log2 fold change read?
**A.** 0.033

**Q.** For ANKRD40 (UniProt Q6AI12), which log2 fold change is on record?
**A.** -0.04

**Q.** Which log2 fold change does the source give for ABRACL (UniProt Q9P1F3) here?
**A.** 0.194

**Q.** How did the log2 fold change turn out when ANKRD10 (UniProt Q9NXR5) was run?
**A.** -0.042

**Q.** How did the log2 fold change turn out when ACVR1 (UniProt Q04771) was run?
**A.** -0.11

**Q.** For ALKBH1 (UniProt Q13686), which log2 fold change is on record?
**A.** -0.087

**Q.** Which log2 fold change does the source give for ANXA2 (UniProt H0YL33) here?
**A.** -0.153

**Q.** For ACAT1, A0A5F9ZHJ0, which log2 fold change is on record?
**A.** -0.176

**Q.** AGPAT2 (UniProt O15120) was tested. Which log2 fold change did it give?
**A.** -0.044

**Q.** ALG13 isoform 2 (UniProt Q9NP73) was tested. Which log2 fold change did it give?
**A.** 0.142

**Q.** For ADAM17 (UniProt P78536), which log2 fold change is on record?
**A.** -0.093

**Q.** Which log2 fold change does the source give for ADK, A0A5F9ZH76 here?
**A.** -0.267

**Q.** Which log2 fold change does the source give for ARHGEF2 (UniProt V9GYF0) here?
**A.** 0.029

**Q.** How did the log2 fold change turn out when ACYP2 (UniProt P14621) was run?
**A.** -0.008

**Q.** How did the log2 fold change turn out when AGGF1 (UniProt Q8N302) was run?
**A.** 0.02

**Q.** For ACLY isoform 2 (UniProt P53396), which log2 fold change is on record?
**A.** 0.08

**Q.** How did the log2 fold change turn out when ANKRD44 isoform 2 (UniProt Q8N8A2) was run?
**A.** -0.19

**Q.** Which log2 fold change does the source give for ANKRD30B (UniProt Q9BXX2) here?
**A.** 0.061

**Q.** For AP3D1 isoform 2 (UniProt O14617), which log2 fold change is on record?
**A.** -0.287

**Q.** For ANXA5 (UniProt P08758), which log2 fold change is on record?
**A.** 0.031

**Q.** For ANXA13 isoform 2 (UniProt P27216), which log2 fold change is on record?
**A.** -0.001

**Q.** ALKBH7 (UniProt Q9BT30) was tested. Which log2 fold change did it give?
**A.** -0.039

**Q.** Which log2 fold change does the source give for ARMCX5 (UniProt Q6P1M9) here?
**A.** 0.035

Each target was assayed with Cc1nc(Nc2n[nH]c3c2CN(C(=O)N[C@H](CN(C)C)c2ccccc2)C3(C)C)c2sccc2n1 in the same assay as above.
How it was run: as §1

**Q.** How did the log2 fold change turn out when ACIN1 (UniProt E7EQT4) was run?
**A.** -0.032

**Q.** How did the log2 fold change turn out when ANKRD40 (UniProt Q6AI12) was run?
**A.** -0.115

**Q.** For ABRACL (UniProt Q9P1F3), which log2 fold change is on record?
**A.** 0.006

**Q.** How did the log2 fold change turn out when ANKRD10 (UniProt Q9NXR5) was run?
**A.** -0.021

**Q.** ACVR1 (UniProt Q04771) was tested. Which log2 fold change did it give?
**A.** 0.013

**Q.** For ALKBH1 (UniProt Q13686), which log2 fold change is on record?
**A.** -0.026

**Q.** How did the log2 fold change turn out when ANXA2 (UniProt H0YL33) was run?
**A.** 0.008

**Q.** Which log2 fold change does the source give for ACAT1, A0A5F9ZHJ0 here?
**A.** 0.063

**Q.** Which log2 fold change does the source give for AGPAT2 (UniProt O15120) here?
**A.** 0.046

**Q.** ALG13 isoform 2 (UniProt Q9NP73) was tested. Which log2 fold change did it give?
**A.** -0.082

**Q.** ADAM17 (UniProt P78536) was tested. Which log2 fold change did it give?
**A.** -0.151

**Q.** For ADK, A0A5F9ZH76, which log2 fold change is on record?
**A.** 0.089

**Q.** Which log2 fold change does the source give for ARHGEF2 (UniProt V9GYF0) here?
**A.** -0.119

**Q.** With ACYP2 (UniProt P14621) as the target, how does the log2 fold change read?
**A.** -0.079

**Q.** For AGGF1 (UniProt Q8N302), which log2 fold change is on record?
**A.** 0.055

**Q.** With ACLY isoform 2 (UniProt P53396) as the target, how does the log2 fold change read?
**A.** 0.038

**Q.** How did the log2 fold change turn out when ANKRD44 isoform 2 (UniProt Q8N8A2) was run?
**A.** -0.03

**Q.** With ANKRD30B (UniProt Q9BXX2) as the target, how does the log2 fold change read?
**A.** -0.076

**Q.** With AP3D1 isoform 2 (UniProt O14617) as the target, how does the log2 fold change read?
**A.** 0.035

**Q.** ANXA5 (UniProt P08758) was tested. Which log2 fold change did it give?
**A.** -0.008

**Q.** How did the log2 fold change turn out when ANXA13 isoform 2 (UniProt P27216) was run?
**A.** 0.005

**Q.** Which log2 fold change does the source give for ABL1 isoform 2 (UniProt P00519) here?
**A.** 0.006

**Q.** ALKBH7 (UniProt Q9BT30) was tested. Which log2 fold change did it give?
**A.** -0.04

**Q.** How did the log2 fold change turn out when ARMCX5 (UniProt Q6P1M9) was run?
**A.** 0.009

Each target was assayed with Cc1nc(Nc2ncc(C(=O)Nc3c(C)cccc3Cl)s2)cc(N2CCN(CCO)CC2)n1 [dasatinib] in the same assay as above.
How it was run: as §1

**Q.** With ALDH18A1 isoform 2 (UniProt P54886) as the target, how does the log2 fold change read?
**A.** 0.089

**Q.** How did the log2 fold change turn out when ACIN1 (UniProt E7EQT4) was run?
**A.** 0.043

**Q.** How did the log2 fold change turn out when ANKRD40 (UniProt Q6AI12) was run?
**A.** 0.197

**Q.** How did the log2 fold change turn out when ABRACL (UniProt Q9P1F3) was run?
**A.** -0.119

**Q.** How did the log2 fold change turn out when ADD1 isoform 4 (UniProt P35611) was run?
**A.** -0.017

**Q.** ANKRD10 (UniProt Q9NXR5) was tested. Which log2 fold change did it give?
**A.** -0.05

**Q.** Which log2 fold change does the source give for ACVR1 (UniProt Q04771) here?
**A.** 0.258

**Q.** ALDH3A1 (UniProt P30838) was tested. Which log2 fold change did it give?
**A.** 1.35 (active)

**Q.** With ALKBH1 (UniProt Q13686) as the target, how does the log2 fold change read?
**A.** -0.249

**Q.** ANXA2 (UniProt H0YL33) was tested. Which log2 fold change did it give?
**A.** -0.069

**Q.** With ALG3 (UniProt Q92685) as the target, how does the log2 fold change read?
**A.** -0.049

**Q.** Which log2 fold change does the source give for ADAM17 (UniProt P78536) here?
**A.** -0.032

**Q.** ABCA3 (UniProt Q99758) was tested. Which log2 fold change did it give?
**A.** 0.044

**Q.** With ARL13B (UniProt Q3SXY8) as the target, how does the log2 fold change read?
**A.** 0

**Q.** With ARHGEF2 (UniProt V9GYF0) as the target, how does the log2 fold change read?
**A.** 0.02

**Q.** Which log2 fold change does the source give for ABCC5 (UniProt O15440) here?
**A.** 0.105

**Q.** How did the log2 fold change turn out when ANKRD30B (UniProt Q9BXX2) was run?
**A.** -0.061

**Q.** ANXA5 (UniProt P08758) was tested. Which log2 fold change did it give?
**A.** -0.009

**Q.** How did the log2 fold change turn out when ANXA13 isoform 2 (UniProt P27216) was run?
**A.** 0.007

**Q.** For ALKBH7 (UniProt Q9BT30), which log2 fold change is on record?
**A.** -0.017

**Q.** Which log2 fold change does the source give for ARMCX5 (UniProt Q6P1M9) here?
**A.** -0.039
